Bioassay records from PubChem BioAssay.
HT1080-NT tox – kills 2HG-producing HT-1080-NT fibrosarcoma cells. HT-1080-NT fibrosarcoma viability, CellTiter-Glo ATP luminescence, 48 h. Potency, µM (top dose mostly 46.1 µM), without a hit: top-dose activity, negative = less viability, hits mostly cytotoxic. 360,000 tested, 1.6% active;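 further: NT is the 2HG producing partner of a matched IDH1 knockdown line; potency means the concentration at half of the fitted maximal effect; 0% = DMSO-treated cells and -100% = media-only wells without cells; nearly all actives have a fitted effect of over 55% in size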
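Read-out is CellTiter-Glo luminescence after 10 minutes at room temperature, following 48 hours' compound treatment of HT-1080-NT cells (750 cells/well, RPMI, 5% FBS, 37 degrees C).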
ELG1 repair inh – ELG1-dependent DNA repair inhibition. AID 504467. HEK293T ELG1-luciferase reporter, luminescence, 16 h; DNA damage induced by 5-fluorouridine. 330,000 tested, 2.3% active. Potency, µM (series often up to 46.1 µM), for inactives: top-dose activity change, negative = inhibition, usual class: inhibitors; further: potency means the concentration at half of the fitted maximal effect; nearly all actives have a fitted effect of over 55% in size
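5-Fluorouridine DNA damage + compound/DMSO, 2,000 cells/well, 16 h, 37 °C/5% CO2. ONE-Glo, 30 min RT, luminescence. Readout = decrease in reporter signal.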
IL-1B inflam inh – blocks inflammasome-driven IL-1 beta release; THP-1 LPS/ATP IL-1B secretion, AlphaLISA, 16 h; active compounds read low; activity change, % at 57.5 µM; 360,000 tested, 4.7% active; AID 743279; in the data active means activity change below about -50%; inconclusive means mostly about -30% to -49%
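Secreted IL-1B measured by AlphaLISA bead assay after 16 h compound exposure of THP-1 cells; compounds (final up to 57.5 uM) added 1 h before LPS (250 ng/mL) and ATP (1.25 mM) stimulation; lower signal means less secretion.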
TDP1 cell noCPT – qHTS for Inhibitors of human tyrosyl-DNA phosphodiesterase 1 (TDP1): qHTS in cells in absence of CPT; DT40 Tdp1-/- hTDP1 cells, no CPT, ATP luminescence, 48 h; Potency, µM (highest dose often 46.2 µM), without a hit: at the highest dose activity change, negative = growth inhibition, usual class: inhibitors; 420,000 tested, 15% active; further: potency means the concentration at half of the fitted maximal effect; nearly all actives have a fitted effect of over 55% in size
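Chicken DT40 Tdp1-/- cells stably complemented with human TDP1 were seeded at 400 cells/well with DMSO in place of 20 nM camptothecin. After compound pinning, cells grew at least 48 hr at 37 °C; viability read by CellTiter-Glo luminescence.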
TDP1 cell CPT – growth inhibition of DT40 Tdp1-/-;hTDP1 cells with camptothecin (screen for TDP1 inhibitors). chicken DT40 Tdp1-/-;hTDP1 cells + 20 nM CPT, ATP luminescence, 48 h. 420,000 tested, 12% active. AID 686979. Potency, µM (series often up to 46.2 µM), for the others: at the top dose activity change, negative = growth inhibition, actives largely listed as inhibitors; further: potency means the concentration at half of the fitted maximal effect; nearly all actives have a fitted effect of over 55% in size
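Cell growth measured by CellTiter-Glo luminescence after a minimum 48 h, 37 C compound exposure with 20 nM CPT in Tdp1-knockout DT40 cells stably expressing hTDP1, seeded 400/well; qHTS titration format.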
HT1080 IDH1KD tx – toxicity to HT-1080 IDH1 knockdown cells (counter line) | HT-1080 IDH1 knockdown viability, ATP luminescence, 48 h | Potency, µM (top dose mostly 46.1 µM), for the others: top-dose activity, negative = toxicity, actives largely listed as cytotoxic | 360,000 tested, 2% active | AID 686971;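 further: potency means the concentration at half of the fitted maximal effect; 0% = DMSO wells and -100% = cell-free medium wells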
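After a 2 h attachment period, IDH1KD HT-1080 cells took pin-transferred compound for 48 h at 37 °C; ATP-based luminescence after 10 min room-temperature reagent incubation reported viability.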
* hit, by the source's call; ? = inconclusive; . = no result shown; [ ] = remark or other dose. In the library only some 19% were active in any assay of this set; here they are far more common. Unless noted, the call rests on the fitted dose curve; in most records, active means well fitted curve in the direction sought with a large enough effect; inconclusive means small, poorly fitted or top-dose-only effect, or another doubt; inactive means no such curve, though single readings can be large; an effect the other way counts as inactive or inconclusive. Unless noted, on the % scale 0 is the no-effect control and ±100 the full control effect.

SMILES | HT1080-NT tox | ELG1 repair inh | IL-1B inflam inh | TDP1 cell noCPT | TDP1 cell CPT | HT1080 IDH1KD tx
CC(C)c1ccc(NC(=O)Nc2nc(CN)cs2)cc1 | -16.5% | . | -20.4 | ? | ? | -24.0%
CCCN(C(=O)c1cc2c(=O)oc3ccccc3c2s1)c1ccc(CC)cc1 | . | . | . | 17.4% | 2.7% | .
COc1cccc(OC)c1C(=O)N1CCN(Cc2ccc3c(c2)OCO3)CC1 | 1.8% | -12.1% | 2.6 | ? | ? | 1.2%
O=C(Cc1ccccc1)Nc1ccc(NC(=O)c2ccco2)cc1Cl | -13.6% | 3.5% | 6.7 | -15.6% | 5.4% | -19.9%
CC(=O)Nc1ccc(S(=O)(=O)N(C)CC(=O)Nc2ccc(Br)cc2F)cc1 | 0.6% | ? | -12.0 | ? | -18.0% | -2.1%
CC(=O)c1cc2cccc(OC3(C)CCN(Cc4ccc(-c5ccccn5)cc4)C3)c2o1 (stereo not drawn) | -1.3% | . | -19.3 | 18.4µM* | ? | -1.9%
Clc1ccccc1CSc1nc(NCCc2ccccc2)c2ccccc2n1 | . | . | . | 13µM* | ? | .
COc1cc2[nH]c(=S)nc(NCc3cccs3)c2cc1OC | -19.0% | 7.3% | -5.8 | 23.1µM* | -29.0% | 0.3%
CNc1cncc(-c2cc(C)c(O)c(C)c2)n1 | ? | . | -26.0 | 6.51µM* | 4.11µM* | ?
COC(=O)C1=CN(c2ccc(F)cc2)C(N)=C(C#N)C1c1cccc(F)c1 (stereo not drawn) | ? | . | -16.4 | 11.6µM* | 7.31µM* | 23.1µM*
CCc1ccc(NC(=O)c2cc(-c3ccc4c(c3)OCO4)on2)cc1 | 0.0% | -0.1% | -14.4 | -10.4% | -21.1% | -4.5%
Cc1c([N+](=O)[O-])cc(C(=O)Nc2ccc(Cc3ccncc3)cc2)cc1[N+](=O)[O-] | -2.9% | 10.3µM* | ? | -18.0% | -11.7% | -3.0%
CCOC(=O)[C@]12CCC=C1N(CCC1=CCCCC1)C(=O)[C@H](CC(=O)NCc1cccs1)C2 | 10.4% | . | -0.8 | ? | ? | 2.7%
O=C(Nc1cc(C(=O)N2CCN(c3ccccc3O)CC2)ccc1Cl)c1cccs1 | -1.3% | ? | ? | ? | ? | -0.7%
CN(C)S(=O)(=O)c1cccc(NC(=O)CNc2cccc(S(=O)(=O)N3CCCCC3)c2)c1 | -10.9% | . | 12.7 | 20.6µM* | ? | -16.3%
C=CCNC(=O)c1ccsc1N | 10.6% | . | 37.5 | ? | ? | -0.6%
Fc1ccc2c(c1)C(c1ccncc1)=NNC(c1ccccc1)=N2 | 6.1% | 13.3% | -4.0 | ? | -19.5% | 8.8%
Cc1nc2c(nnn2Cc2ccccc2)c(=O)[nH]1 | 14.3% | 2.3% | 0.0 | ? | 23.1µM* | -0.6%
O=c1[nH]c2ccccc2cc1-c1noc(-c2cccnc2)n1 | 14.5% | 14.4% | 8.1 | ? | -18.6% | 1.4%
Cc1cc(C(=O)O)c2c(=O)n(C)c(=O)n(C)c2n1 | . | . | . | -14.6% | 0.6% | .
CC[N+](CC)(CC)CC(=O)Nc1ccc(SC(F)F)cc1 | 2.4% | 7.1% | -95.7* | -19.3% | ? | ?
CCOc1ccc(NC(=O)C(CC)n2c(=O)c(-c3ccccc3NC(C)=O)nc3ccccc32)cc1 (stereo not drawn) | . | . | . | ? | 18.4µM* | .
CCCC1(c2ccccc2)NC(=O)N(CC(=O)c2[nH]c(C)c(C(=O)OCC)c2C)C1=O (stereo not drawn) | ? | 18.4µM* | -16.7 | 20.6µM* | ? | 1.2%[9.24 µM]
Cc1ccc(/C=C/c2onc(C)c2S(=O)(=O)N2CCC(C(=O)NC(C)(C)C)CC2)cc1 | -6.9% | -3.8% | 11.7 | ? | ? | 1.1%
CCc1cc(-c2[nH]ncc2-c2nc3ccccc3n2C)c(O)cc1O | -4.8% | -8.9% | -9.8 | ? | -20.2% | -4.1%
CCCCCCCCCCOc1cc2c(=O)c(C(=O)OCC)c[nH]c2cc1OCC | . | . | . | -19.4% | 2.3% | .
